Results taken from ChEMBL document CHEMBL1157539, “Thousands of chemical starting points for antimalarial lead identification” (Nature, 2010).

Key:
Assay type in all cases: functional
[1] = test system: Plasmodium falciparum; assay: GSK_TCMDC: Inhibition of Plasmodium falciparum 3D7 in whole red blood cells, using parasite LDH activity as an index of growth. Test compounds present at 2uM
[2] = test system: Plasmodium falciparum; assay: GSK_TCMDC: Inhibition of Plasmodium falciparum Dd2 in whole red blood cells, using parasite LDH activity as an index of growth. Test compounds present at 2uM
[3] = test system: HepG2; assay: GSK_TCMDC: Percent inhibition of human HepG2 cell line. Test compounds present at 10uM.

SMILES | Inhibition [1] [%] | Inhibition [2] [%] | Inhibition [3] [%]
CCOc1cc(CC)ccc1C1CCN(CCN2CCC(CNC(=O)c3ccc(-c4ccc(C#N)cc4)cc3)CC2)CC1 | 89 | 100 | 53
O=C(/C=C/c1ccc(Cl)c(Cl)c1)NCCCN1CCC(c2c[nH]c3ccccc23)CC1 | 90 | 5 | 48
CN(C)CCOc1cc(NC(=O)Nc2ccc(-c3ccccc3)cc2)ccc1I | 100 | 45 | 9
Cl.NCc1ccc(-c2ccc3c(N)nccc3c2)cc1 | 100 | 92 | 28
